Screening data deposited in PubChem BioAssay by Broad Institute.
The list is not random: actives were taken first. Their share in the collection is about 2.9%.
MITF act – MITF TRPM1 promoter activation in melanoma cells; SK-MEL-5 TRPM1-promoter luciferase, 24 h; % of positive control, neutral wells = 0; activation, % at 12.5 µM; 300,000 compounds, 0.75% hits; AID 588334;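 active = mean activation of at least 80% with every replicate also reaching 80%; inconclusive = mean reaches 80% but some replicate falls short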
PvdQ acylase – blocks Pseudomonas aeruginosa PvdQ acylase activity. purified PvdQ acylase, fluorescence plate reader. inhibition, % at 10 µM. 340,000 compounds, 0.063% hits. AID 488965; in the data active = inhibition above about 30%, passing the limit was not always enough; inconclusive = no clear call, values can overlap the other calls
Wnt bcat act – Wnt/beta-catenin pathway activation; Wnt/beta-catenin reporter cell assay, activator, plate reader; activation, % at 9.35 µM; 300,000 compounds, 1.2% hits; AID 743398; in the data active = activation above about 30%, passing the limit was not always enough; inconclusive = no clear call, values can overlap the other calls
Glyco luc inh – N-linked glycosylation inhibition | D54 ERlucT glycosylation luciferase reporter, 24 h; percent of 100 nM tunicamycin response | reporter increase, % at 12.5 µM | 360,000 compounds, 0.23% hits;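 active = mean luciferase reporter signal, scaled so untreated is 0 and the glycosylation-blocking control 100, at or above a set limit in every replicate; inconclusive = mean reaches the limit but not every replicate does; inactive = mean below the limit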;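 also: luciferase carries N-glycosylation sites so blocking glycosylation raises the light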
Vif imaging – HIV Vif inhibition. 340,000 compounds, 0.35% hits. AID 602346. inhibition, % at 7.49 µM. HEK293T cells, Vif self-association by quenched fluorescence, imaging, 24 h; in the data active = inhibition above about 50%, passing the limit was not always enough; inconclusive = no clear call, values can overlap the other calls; inactive = below about 31%
esBAF inh – blocks esBAF chromatin remodeling in mouse ES cells | Bmi1-luciferase knock-in reporter, 24 h; 100% = twice the neutral-well signal | AID 602393 | reporter increase, % at 12.5 µM | 350,000 compounds, 2% hits; in the data active = activation above about 40%; inconclusive = no clear call, values can overlap the other calls;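 also: a rise in the Bmi1 reporter signal indicates esBAF inhibition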
Hits are given with their value; - = inactive; ? = inconclusive; . = not tested or not shown.

SMILES | MITF act | PvdQ acylase | Wnt bcat act | Glyco luc inh | Vif imaging | esBAF inh
C[C@H](CO)N1C[C@H](C)[C@@H](CN(C)C(=O)NC2CCCC2)Oc2ncc(-c3ccccc3)cc2C1=O | . | . | . | . | . | -
N#Cc1ccc(CSc2nnc(Nc3ccccc3)s2)cc1 | - | - | - | - | - | -
CC(=O)c1cc(NC(=O)c2ccc(C)cc2)c(=O)oc1/C=C/N(C)C | - | - | . | - | - | 44
Cn1nc(-c2ccc(Cl)cc2)c2cc(C(=O)NCCCN3CCOCC3)sc21 | - | - | - | 33 | - | -
O=C1Cc2c([nH]c3ccc([N+](=O)[O-])cc23)-c2ccccc2N1 | - | - | - | 88.3 | - | .
C[C@H]1CN([C@@H](C)CO)C(=O)c2cccc(NC(=O)Nc3ccc(F)cc3)c2O[C@@H]1CN(C)C | . | . | . | . | . | -
COc1ccc(CN(C)C[C@@H]2OCCCC[C@@H](C)Oc3ccc(NC(=O)CCC(F)(F)F)cc3C(=O)N([C@H](C)CO)C[C@@H]2C)cc1 | . | . | . | . | . | -
COc1ccc(N/N=C(\C#N)C(=N)N2CCOCC2)cc1 | - | - | - | - | - | .
O=C(c1ccc(Cl)cc1)c1cnc(-c2ccccc2)s1 | . | - | . | - | - | -
C[C@@H]1CN([C@@H](C)CO)C(=O)c2cc(-c3ccncc3)cnc2O[C@H]1CN(C)C(=O)Cc1cccnc1 | . | . | . | . | . | -
Cc1ccc(-c2c(C)n([O-])c3c([n+]2=O)CCCC3)cc1 | - | - | - | - | - | .
CCCOc1ccc(C(=O)CCC(=O)OCC(=O)Nc2ccc(OCC)cc2)cc1 | . | . | - | . | . | .
Cc1ccc(-c2csc(NC(=O)CN3CCOCC3)n2)cc1 | - | - | - | - | - | -
O=C(NC[C@@H]1[C@H](c2ccccc2)[C@@H](CO)N1C(=O)Cc1cccnc1)C1CC1 | . | . | . | . | . | -
C[C@@H]1CN([C@H](C)CO)C(=O)c2cc(NC(=O)NC3CCCCC3)ccc2O[C@@H]1CN(C)Cc1ccc(Oc2ccccc2)cc1 | . | . | . | . | . | -
COc1cc(C2Nc3ccccc3C(=O)N2c2ccc(Cl)cc2)c(Cl)cc1OCC(=O)O (stereo not drawn) | - | - | 48 | - | - | .
COC(=O)c1ccc(NC(=O)Nc2ccc(F)cc2)cc1 | - | - | . | - | ? | 60
O=C(N[C@H]1CC[C@H](CCNS(=O)(=O)c2ccccc2)O[C@H]1CO)c1cccc(F)c1 | . | . | . | . | . | -
O=C(Nc1ccc(Cl)c(Cl)c1)C1=Cc2ccccc2OC1 | - | - | - | - | - | 57
C/C(=C\C(=O)c1ccc(C)o1)Nc1ccc2c(c1)OCO2 | - | - | . | - | . | 66
COc1cccc(-c2ccc(SCc3ccccn3)nn2)c1 | 114 | - | ? | - | - | .
Cc1ccccc1/C(N)=N/OC(=O)c1ccc(F)cc1 | - | - | - | - | - | 48
O=C(COC(=O)c1cccc(O)c1)c1ccccc1 | - | - | 52.7 | - | - | -
Cc1ccc(C(=O)Nc2cccc(C(=O)NC3CCCC3)c2)cc1 | - | - | - | - | - | 50
Cc1ccc(NC(=O)c2cc(-c3ccco3)on2)cc1C | - | - | . | - | - | 47
SMILES | MITF act | PvdQ acylase | Wnt bcat act | Glyco luc inh | Vif imaging | esBAF inh
NC(=O)c1cccc(-c2coc3c(C(=O)NCc4ccccc4)cccc23)c1 | . | . | - | - | - | 50
Cc1csc2nc(CSc3ccc(Cl)cc3)cn12 | 91.8 | - | . | - | - | .
CN(CCO)C(=O)c1ccc(-c2nn(C)c(=O)c3ccccc23)cc1 | - | - | 34 | - | - | .
CSc1ccccc1NC(=O)COc1ccc(Cl)cc1C | - | - | - | - | - | .
CC(C)CCn1cnc2c(sc3nc4c(cc32)CSC(C)(C)C4)c1=O | 85 | - | - | - | - | .
Cc1cccc(NC(=O)CNC(=O)Cn2ncc(Cl)c(Cl)c2=O)c1C | - | - | . | - | 57 | -
CN(C)c1ccc(C(=O)OCc2ccccc2)cc1 | - | - | . | - | - | 50
O=[N+]([O-])c1ccc(O)c(/C=N/Nc2ccccc2Cl)c1 | - | - | ? | - | - | 47
Cc1ccc(S(=O)(=O)N[C@@H]2CC[C@@H](CC(=O)NCCCN(C)C)O[C@@H]2CO)cc1 | . | . | . | . | . | -
COc1ccccc1C(=O)OCC(=O)Nc1ccccc1OC(F)F | - | - | - | - | - | .
O=C(N/N=C/c1c(Cl)cccc1Cl)c1ccc(F)cc1 | - | - | - | - | - | -
Cc1ccc(N2C(=O)Nc3ccccc3C2(O)C(=O)N2CCN(c3ccccn3)CC2)cc1C (stereo not drawn) | - | - | - | 29.0 | - | -
CC(C)(C)Cc1nnc(NC(=O)CSc2ccccc2)s1 | . | - | - | - | - | 72
O=C(CCCCl)Nc1nc(-c2ccc3c(c2)OCCO3)cs1 | 87.5 | - | - | - | - | -
Cc1ccc2nc(C)/c(=N\O)c(C)nc2c1 | - | - | . | - | - | 55
O=C(NN=C1CCCC1)c1n[nH]c2c1CCCC2 | - | - | 54.1 | - | - | .
O=C(CSc1nnc(CNc2ccc(F)cc2)o1)c1ccccc1 | - | - | - | - | 62 | .
O=C(c1ccccc1)c1ccc(N2CCOCC2)cc1 | - | - | - | - | - | .
COc1ccc(CC(=O)N2CCN(c3ccccn3)CC2)cc1OC | - | - | . | - | - | -
Cc1ccc(NC(=O)Cc2nc(CSc3nnc(-c4ccc5c(c4)OCO5)o3)cs2)cc1 | . | - | - | - | - | 51.0
COc1ccc(-c2nnc(SCC(=O)Nc3cccc(Cl)c3)o2)cc1 | . | - | 46 | - | - | -
CC(=O)NCCNc1nc2cc(-c3ccc(C)cc3)sc2c(=O)n1C | . | . | - | - | - | 54
CN(C(=O)c1cc(-c2ccccc2)on1)C1CCCCC1 | 174 | - | 34 | - | - | 51
COc1cc(Br)cc(/C=C/c2ccc3cccc(O)c3n2)c1OC | - | - | - | - | - | -
Cc1ccc(-c2cc(C(=O)N/N=C/c3c(C)nn(C)c3C)c3ccccc3n2)cc1C | - | - | . | - | - | 48
SMILES | MITF act | PvdQ acylase | Wnt bcat act | Glyco luc inh | Vif imaging | esBAF inh
CCOC(=O)c1cc(=O)n2c(nc3ccccc32)[nH]1 | - | - | - | - | - | 54.6
O=C(CCCN1CCC(C(=O)c2ccc(F)cc2)CC1)c1ccc(F)cc1 | - | - | - | - | - | -
c1nc(CCO[C@H]2CCCCO2)cc2cc3c(cc12)OCO3 | - | - | - | - | - | -
Cc1ccccc1-c1nnc(-c2cccs2)o1 | - | - | - | - | - | 42
O=C(C[C@H]1C=C[C@H](NC(=O)CN2CCOCC2)[C@@H](CO)O1)NCCc1ccccc1 | . | . | . | . | . | -
COc1ccccc1-c1cc(C(=O)NC(C)c2ccccc2)no1 (stereo not drawn) | - | - | . | - | - | -
